Compound activity as filed in PubChem.
This excerpt belongs to a sample that is enriched for hits.
AMA1 RON2 block = disrupts binding of P. falciparum AMA1 to RON2; AlphaScreen AMA1-biotinylated RON2 peptide binding; Potency, µM (doses to about 58.2 µM), for inactives: at the top dose activity change, negative = inhibition, actives largely listed as inhibitors; 360,000 compounds, 0.2% hits; active = well fitted inhibition curve with a large enough effect; inconclusive = small, poorly fitted or top-dose-only effect; inactive = no such curve, though single readings can be large or run the other way;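 note: potency is the fitted concentration of half-maximal effect; 0% = vehicle wells and -100% = peptide control; nearly all actives have a fitted effect of over 45% in size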
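AMA1 (3D7) with his tag at 25 nM final met compounds first, then biotinylated RON2 peptide at 25 nM; detection used donor plus acceptor beads, 10 µg/mL apiece, read by AlphaScreen after 30 min at room temperature.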
LASV entry inh = Lassa virus entry inhibition; Potency, µM (series often up to 37.9 µM), without a hit: at the highest dose activity change, negative = inhibition, actives largely listed as inhibitors; 300,000 compounds, 1.2% hits; Lassa virus pseudotype entry inhibition, cell reporter; calls by dose curve; tested in HEK293 cells; note: potency is the fitted concentration of half-maximal effect; % is set by controls: 0 for no effect and ±100 for the full control effect; nearly all actives have a fitted effect of over 50% in size
MARV entry inh = inhibitors of Marburg virus binding or cell entry | Marburg virus pseudotyped entry inhibition, cell reporter | Potency, µM (series often up to 37.8 µM), without a hit: at the highest dose activity change, negative = inhibition, usual class: inhibitors | 300,000 compounds, 1.8% hits | AID 540276; calls by dose curve; tested in HEK293 cells; note: potency is the fitted concentration of half-maximal effect; % is set by controls: 0 for no effect and ±100 for the full control effect
CHX counter = counter-screen for Shiga toxin inhibitors: cycloheximide protein synthesis inhibition; cell reporter, cycloheximide protein synthesis inhibition counterscreen; max response, %; 300,000 compounds, 12% hits; AID 2314; in the data active = max response mostly above about 13%, no sharp cut-off; inactive = mostly below about 14%; note: read at 38.3 µM for the half of the compounds with a filed dose; 0% is about no effect
Shiga inhibitor = Shiga toxin inhibition | inhibition, % at 38.7 µM | 290,000 compounds, 9.2% hits | AID 2315 | Vero cells, Shiga toxin protein synthesis inhibition reporter; in the data active = inhibition mostly above about 28%, no sharp cut-off; inactive = mostly below about 43%; note: 0% is about no effect
An asterisk follows results filed as active; i = inactive; ? = inconclusive; nt = no result shown; [ ] = dose if it differs, or a comment.

SMILES | AMA1 RON2 block | LASV entry inh | MARV entry inh | CHX counter | Shiga inhibitor
O=C(O)c1ccccc1OC(=O)C12CC3CC(CC(C3)C1)C2 | 13.0% | ? | -15.5%[46.1 µM] | -4.8 | -6.4
O=C(c1ccco1)N1CCC(c2nc3ccccc3[nH]2)CC1 | 2.8% | -4.2% | 3.3% | nt | nt
C[C@@H]1CN(Cc2cn(C)nc2-c2cccc(Cl)c2)C[C@H](C)O1 | -2.6% | 3.2% | 2.1%[46.1 µM] | -2.3 | -4.0
O=C(c1cccc(C(F)(F)F)c1)C1CCCN(C(=O)CCCn2cncn2)C1 (stereo not given) | -5.0% | -1.3% | -16.5%[46.1 µM] | 10.5* | 14.6
CCc1ccc2oc(-c3cccc(N)c3)nc2c1 | -7.6% | ? | ? | 23.2 | 28.8
Cc1ccc2[nH]c(C)cc(=O)c2c1 | nt | nt | nt | -1.2 | i
COC(=O)c1ccc(COc2ccc(/C=N/Nc3nc(C)cc(=O)[nH]3)cc2)cc1 | 22.5% | nt | nt | 9.1 | 45.1*
CCOC(=O)N1CCN(C(=O)CCCn2nc(C)c3sc4ccccc4c3c2=O)CC1 | -1.3% | -17.1% | 2.9% | 13.3 | 67.9*
O=C(NCCc1ccc2c(c1)OCCO2)c1cc(F)cc(F)c1 | -18.2% | ? | -0.1% | 24.6* | 20.6*
O=[N+]([O-])c1ccc(Sc2n[nH]c(-c3ccccc3)n2)nc1 | -2.8% | -0.5% | 30.0%[46.1 µM] | 41.1* | 43.9
CCOc1cccc(C2CC(=O)Nc3cc4c(cc32)OCCO4)c1 (stereo not given) | nt | ? | 2.24µM* | nt | nt
CCOc1ccc2nc(SCc3ccc(C(=O)OC)o3)[nH]c2c1 | -9.6% | -1.7% | -2.9% | 27.9* | 43.9*
Cc1nn(-c2ccccc2)c(N2CCCC2)c1/C=N/NC(=O)c1ccccc1O | 31.2% | ? | ? | 12.1 | 44.4
CN(C)C(=O)c1ccc(NC(=O)COC(=O)C2(c3ccccc3)CCCC2)cc1 | 0.0% | nt | nt | nt | nt
COc1ccc(NC(=O)COC(=O)Cn2cnc3ccccc3c2=O)c(OC)c1 | 0.4% | nt | nt | nt | nt
CCOC(=O)c1ccc2ncc3c(-c4ccccc4)nn(-c4ccc(F)c(Cl)c4)c3c2c1 | nt | -2.9%[46.1 µM] | 4.6%[46.1 µM] | nt | nt
COC(=O)c1ccccc1NC(=O)CSc1nnc(-c2ccc(C)cc2)o1 | nt | nt | nt | 32.8* | 54.7*
CC(=O)N(\C=C/C=C/C=C1\Sc2ccccc2C1=O)c1ccccc1 | -1.6% | -14.0% | ? | 59.2* | 114.9*
O=C(CCCOc1ccc(Br)cc1)Nc1nnc(C2CC2)s1 | 2.2% | nt | nt | nt | nt
CN(Cc1ccco1)C(=O)Cn1nc(-c2ccc(Cl)cc2)ccc1=O | 3.2% | nt | nt | -3.2 | -10.0
COc1cc(C(=O)NCC(c2ccc3c(c2)OCO3)N2CCOCC2)cc(OC)c1OC (stereo not given) | nt | -3.1%[46.1 µM] | nt | nt | nt
Cn1nnc2c(NCc3ccc(Cl)cc3)ncnc21 | nt | 10.3%[46.1 µM] | nt | nt | nt
CN1C(=O)C2=NC=NC2N(C)C1=O (stereo not given) | nt | nt | 5.5% | nt | nt
COc1ccc2c(c1OC)C(=O)N1C2SC(C)(C)[C@H]1C(=O)NCC(C)C (stereo not given in full) | 6.0% | nt | nt | 1.0 | -11.9
O=C1c2ccccc2NC(c2cnc3ccccc3n2)N1O (stereo not given) | 16.8% | ? | ? | 49.4* | 71.4*
SMILES | AMA1 RON2 block | LASV entry inh | MARV entry inh | CHX counter | Shiga inhibitor
O=C(NC1CCc2ccccc21)c1cc(COc2ccc(F)cc2Cl)on1 (stereo not given) | -1.7% | nt | nt | 1.0 | 39.9
O=C(NCc1cccnc1)/C(=C/c1ccc(-c2cccc(Cl)c2)o1)S(=O)(=O)c1ccccc1 | 13.6% | 11.6% | ? | -8.9 | -27.4
CCCNC(=O)C12CCC(C)(c3nc4cc(C)c(C)cc4nc31)C2(C)C (stereo not given) | -10.0% | ? | ? | 6.1 | -2.9
CCN(CC)C(=O)c1cc(-c2ccccc2OC)on1 | 5.1% | 0.1% | ? | 37.4* | 53.8*
CC1(C)CC(=O)c2c(-c3cccs3)n[nH]c2C1 | 8.3% | 26.3% | 10.0% | 18.3* | 89.5*
COc1ccc2nc3sc(C(=O)N4CCN(C)CC4)cc3cc2c1 | -1.6% | 12.6% | ? | 14.7* | 20.5
COC(=O)C1CCN(C2CC(=O)N(c3cc(C)cc(C)c3)C2=O)CC1 (stereo not given) | 3.0% | 16.8%[46.1 µM] | -28.0%[46.1 µM] | 2.0 | -6.3
CCOC(=O)c1[nH]c2ccc(Cl)cc2c1NC(=O)c1nonc1C | 9.3% | -1.8% | 9.3% | -1.7 | 17.4
CCCCC(=O)Nc1nnc(/C=C/c2ccc(OC)cc2)s1 | 10.0% | nt | nt | -1.1 | -6.2
N#Cc1ccc(CC(=O)c2ccccc2)[nH]c1=O | 80.4% | 5.5% | 6.3% | nt | nt
C[C@H](O)[C@@H]1C(=O)N2CCc3ccc(N4CCN(C)CC4)cc3[C@@H]2C[C@@H]1N(C)C(=O)c1cccnc1 | 1.7% | nt | nt | nt | nt
Cc1c(CCC(=O)NCCCC(=O)O)c(=O)oc2cc3oc4c(c3cc12)CCCC4 | 2.0% | nt | nt | 8.4 | -6.2
COc1ccc(-c2[nH]ncc2/C=N\NC(=O)c2cccs2)cc1OC | 79.1% | nt | nt | 35.9* | 87.3*
COc1ccc(C(C[N+](=O)[O-])c2c(-c3ccccc3)cc3ccccn23)cc1 (stereo not given) | -3.8% | -28.8% | -9.8% | 39.9* | 29.9
COc1ccccc1N1CCN(/N=C/c2ccccc2C(=O)O)CC1 | -10.8% | nt | nt | 17.2* | 28.4*
O=C(NC1CC(=O)c2sccc21)c1ccc(Cl)cc1Cl (stereo not given) | -3.3% | 6.5%[46.1 µM] | 13.1%[46.1 µM] | 31.5* | 33.4
CC(=O)c1cccc2c1OC(C)C(=O)N2Cc1ccc(Cl)cc1 (stereo not given) | 7.6% | nt | nt | nt | nt
COc1ccc(OC)c(CC(NC(C)=O)C(=O)NC2CCN(c3cc(C)nc4ncnn34)CC2)c1 (stereo not given) | nt | nt | nt | 2.9 | -9.4
CCCc1nn(C)c(C(=O)Nc2ccc(Cl)cc2)c1Cl | -3.7% | ? | 16.9% | 24.9* | 43.2
Cc1cc2c(s1)c1cnn(Cc3ccccc3)c(=O)c1n2C | nt | nt | nt | -4.5 | -5.1
CCOc1ccc(N(CC)S(=O)(=O)N2CCCC(C(=O)NCc3ccccc3Cl)C2)cc1 (stereo not given) | nt | -15.5%[46.1 µM] | nt | nt | nt
S=c1sc2c(Cl)ncnc2n1-c1ccccc1 | -2.5% | 23.1µM* | 23.1µM* | -0.9 | -26.5
O=c1c2c3c(sc2nc2n1CCCCC2)CCCC3 | -10.1% | 0.4% | 19.0% | 30.8* | 96.7*
O=C(CSc1nc2ccccc2s1)Nc1ncccn1 | -12.6% | 5.8% | -4.8%[46.1 µM] | 39.9* | 12.7
CCN(C(=O)c1cn(CC(C)C)c(=O)c2cc(OC)c(OC)cc12)c1cc(OC)ccc1OC | nt | -11.4%[46.1 µM] | -7.1%[46.1 µM] | nt | nt
SMILES | AMA1 RON2 block | LASV entry inh | MARV entry inh | CHX counter | Shiga inhibitor
CCN(CC)c1ccc(NC(=O)c2ccco2)cc1 | -9.0% | ? | ? | 22.5* | 66.3*
Cc1nn(-c2ccccc2)c(C)c1/C=N/O | 5.6% | 11.7% | 11.0% | 13.7* | 14.9
CN(CC(=O)Nc1ccc(F)cc1)C(=O)c1ccc(N2C(=O)CCC2=O)cc1 | -7.2% | nt | nt | nt | nt
O=[N+]([O-])c1cc(-c2cnc3ccccc3n2)ccc1Oc1ccc(Cl)cc1 | -24.4% | nt | nt | 37.9* | 39.3*
CCCc1cc2c(=O)c(-c3nc4ccccc4s3)c(COCC(=O)O)oc2cc1O | 46.6% | 20.0%[46.1 µM] | 24.4%[46.1 µM] | 43.4* | 95.1*
O=C(NC(=S)Nc1ccccc1N1CCN(C(=O)c2ccccc2)CC1)c1ccccc1F | 8.8% | ? | ? | -2.9 | -32.0
